# Source: PubChem BioAssay (National Center for Advancing Translational Sciences (NCATS))
# FMDV inh: foot and mouth disease virus antiviral activity; Potency, µM (top dose mostly 57.9 µM), inactives show at the top dose activity change, negative = inhibition, hits mostly inhibitors; 410,000 tested, 1.2% active; FMDV antiviral cell-based qHTS; calls by dose curve; tested in HEK293T cells; also: read-out not given here; potency is read from the fitted curve at half-maximal effect; nearly all actives have a fitted effect of over 45% in size
# HCMV inh: human cytomegalovirus inhibition; activity change, negative = inhibition, % at 57.5 µM; AID 1259415; HFF cells, HCMV-luciferase reporter, 72 h; hits give low values; 410,000 tested, 4.5% active; in the data active = activity change below about -60%; inconclusive = no clear call, values can overlap the other calls; inactive = above about -39%
#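 Inhibition of viral replication was scored as loss of reporter luminescence in HFFs infected with HCMV-luciferase (MOI 1 PFU/cell) for 72 h; compounds tested at 2 doses, normalized to buffer and Salinomycin controls.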
# LASV entry inh: inhibitors of Lassa virus binding or cell entry | 300,000 tested, 1.2% active | Lassa virus pseudotype entry inhibition, cell reporter | AID 540256 | Potency, µM (highest dose often 37.9 µM), without a hit: top-dose activity change, negative = inhibition, actives largely listed as inhibitors; calls by dose curve; tested in HEK293 cells; also: potency is read from the fitted curve at half-maximal effect; nearly all actives have a fitted effect of over 50% in size
# MARV entry inh: inhibitors of Marburg virus binding or cell entry; Marburg virus pseudotyped entry inhibition, cell reporter; Potency, µM (doses to about 37.8 µM), for the others: top-dose activity change, negative = inhibition, most hits filed as inhibitors; 300,000 tested, 1.8% active; AID 540276; calls by dose curve; tested in HEK293 cells; also: potency is read from the fitted curve at half-maximal effect
# * = called active by the depositor; ? = inconclusive; nt = no result given; ! = a repeat was not active; [ ] = remark or other dose. Rows were chosen to be rich in hits. Some 6.2% of all compounds tested hit in one or more screens of this group. % is scaled to controls: 0 for no effect and ±100 for the full control effect.
SMILES,FMDV inh,HCMV inh,LASV entry inh,MARV entry inh
CN(C)CCCNCC(=O)Nc1ccc(Cl)cc1C(=O)c1ccccc1,-8.0%,-3.6,-19.2%[46.1 µM],11.2µM*
Cc1nnc(N2CCC(C(=O)NCc3ccc(F)cc3)CC2)c2nn(-c3ccc(Cl)cc3)c(C)c12,-28.2%,-86.2*,-8.9%[46.1 µM],nt
NC(=O)CSCc1cccc(Br)c1,12.0%,26.3,-13.3%,1.4%
COc1ccc(NC(=O)c2cccc(OC(=S)N3CCOCC3)c2)cc1,-20.4%,-5.7,nt,nt
CCOc1ccc(S(=O)(=O)N2CCCC(C(=O)N3CCN(c4ccccc4)CC3)C2)cc1 (stereo not given),28.2µM*,-38.9,?,?
COc1ccccc1-n1c(Cc2cccc3ccccc23)nnc1SCC(=O)O,nt,26.2,nt,nt
COc1cc(CSc2nnnn2-c2ccc(C)cc2)cc(OC)c1OC,nt,-88.8*,3.66µM*,?
O=C1NC(=O)C(=Cc2ccc(-c3cc(Cl)ccc3[N+](=O)[O-])o2)C(=O)N1,20µM*,-7.7,1.4%,?
Cc1ccc(C(=O)OCC(=O)NC2CCCC2)cc1C,24.8%,-78.4*,-20.6%,?
Cc1ccc(NC(=O)CSc2nnc(COc3ccc(C#N)cc3)n2-c2ccccc2)cc1C,-2.8%,-13.2,?,7.3µM*
Cc1ccc(NC(=O)CSc2nc(-c3ccco3)nc3cc(=O)[nH]n23)cc1,-3.5%,-18.5,18.7%[46.1 µM],nt
CCCCC(=O)Nc1ccc(C)c(S(=O)(=O)N2CCCCCC2)c1,?,-25.8,?,?
CCOc1ccc(N(C(=O)CNC(=O)c2ccco2)C(C(=O)NC2CCCC2)c2ccncc2)cc1 (stereo not given),-8.4%,-11.3,17.6%[46.1 µM],-18.2%[46.1 µM]
CCN1C(=O)c2ccccc2S(=O)c2ccc(C(=O)N3CCN(c4cccc(C)c4)C(C)C3)cc21 (stereo not given),?,-27.3,?,-4.7%[46.1 µM]
CCc1c(C(=O)NCCc2ccc(N3CCCCC3)cc2)[nH]c2ccc(Cl)cc12,nt,nt,-32.7%,-2.1%
CCN(CC)CCCNc1nc(-c2ccccc2)nc2ccccc12,nt,?,?,16.4µM*
O=C(N/N=C/c1ccc2c(c1)OCO2)c1cccc2ccccc12,29.5%,-13.9,-16.7%[46.1 µM],3.16µM*
COCCn1c(=O)c(C)nc2cnc(Nc3ccccc3)nc21,-3.7%,nt,nt,nt
COc1cc2c(cc1OC)CN(S(C)(=O)=O)CC2,-10.4%,-84.7*,nt,nt
O=[N+]([O-])c1cc(S(=O)(=O)Oc2ccccc2)ccc1Cl,?,-88.7*,?,?
O=C(C1CC(=O)N(C2CCCC2)C1)N1CCN(c2ccccc2F)CC1 (stereo not given),-23.3%,3.7,nt,nt
CCOc1ccccc1N(C(=O)CNC(=O)c1ccco1)C(C(=O)NC1CCCC1)c1ccncc1 (stereo not given),0.0%,-61.1*,24.3%,-24.9%[46.1 µM]
Cc1cccc(Cc2c(C)nc3nc(SCC(=O)NCc4ccc(F)cc4)nn3c2C)c1,-29.1%,2.7,-13.9%[46.1 µM],-7.6%[46.1 µM]
CCC1CCCCN1S(=O)(=O)c1ccc(C(=O)Nc2sc3c(c2C(=O)NC)CCC3)cc1 (stereo not given),-12.2%,-15.3,?,nt
CC1(C(=O)NCCc2ccccc2)Cc2c(-c3cccc(C(F)(F)F)c3)ccnc2O1 (stereo not given),-21.4%,-61.9*,nt,nt
SMILES,FMDV inh,HCMV inh,LASV entry inh,MARV entry inh
O=C(N/N=C/c1cc(Br)c(Br)s1)c1ccncc1,18.8%,-89.6*,10µM*,?
COc1ccc(-c2c([C@H]3[C@H]4C=CC[C@@H](C)[C@@H]4C(=O)N3Cc3ccccc3)ccc3ccccc23)cc1OC,?,-83.6*,nt,nt
Cc1cc(C)cc(-n2ncc3c2CCCC3NC(=O)c2cc(C)n(C)n2)c1 (stereo not given),-9.1%,-36.4,nt,nt
COc1ccccc1C1CN(CCNC(=O)c2cscn2)Cc2ccccc2O1 (stereo not given),7.2%,nt,nt,nt
COc1cc(Nc2nccc3[nH]c(-c4cccc(C(C)C)c4)nc23)cc(OC)c1OC,nt,-13.9,nt,nt
CCc1ccccc1Nc1nn2c(=O)c3ccc(C(=O)NCc4ccccc4OC)cc3nc2s1,-9.7%,?,?,nt
COc1cc(=O)n2c(c1C(=O)NCc1nonc1C)CCN(Cc1c[nH]c3ccccc13)CC2,-5.1%,nt,nt,nt
CCOC1=C2[C@@H](CN(S(=O)(=O)c3ccc(C)cc3)[C@H]2c2ccccc2Cl)[C@H]2C(=O)N(C(C)(C)C)C(=O)[C@H]2C1,29.1%,-24.2,nt,nt
CN(C)CCC(c1ccc(Cl)cc1)c1ccccn1 (stereo not given),-6.9%,-16.4,-17.6%,2.82µM*!
CC1=CC(C)(C)NC(=S)N1c1cccc2ccccc12,-20.0%,-100.3*,-0.7%,-12.8%
COc1cc(/C=N/N=C(N)N)ccc1OCc1ccc(Cl)cc1,-44.9%,-101.7*,?,18.3µM*
Cc1ccc(C(=O)O/N=C(\N)c2ccccn2)c(Cl)c1,10µM*,-80.4*,nt,nt
COC(=O)NNC(=O)COc1ccc(Cl)cc1,15.7%,-108.4*,?,-1.6%
COc1ccccc1C(C)NC(=O)CCC(=O)N1CCN(S(=O)(=O)c2ccc(Cl)cc2)CC1 (stereo not given),35.5µM*,-32.9,?,?
CC(NC(=O)CN1C(=O)COc2ccc(Cl)cc21)c1ccccc1 (stereo not given),-20.9%,-25.8,-13.9%[46.1 µM],-7.8%[46.1 µM]
COC(=O)C1CC23C=CCN4CCC5(c6ccccc6NC15C2C)C43 (stereo not given),-1.5%,-83.5*,?,?
CCOC(=O)C1(CCOC)CCN(C(=O)Cc2ccc3ccccc3c2)CC1,-4.3%,-23.8,?,10µM*
COc1ccc(S[C@]2(c3nc(-c4cccnc4)no3)CC(=O)N[C@@H]2c2ccc(OC)cc2)cc1,nt,23.5,nt,nt
O=C(CNC(=O)c1cccs1)N/N=C/c1c(F)cccc1Cl,-3.9%,-60.0*,12.0%,18.6%
C[C@@H]1CCCCO[C@@H](CN(C)CC2CCCCC2)[C@@H](C)CN([C@H](C)CO)C(=O)c2cc(NS(=O)(=O)c3ccc(Cl)cc3)ccc2O1,-4.6%,-101.6*,nt,nt
Cc1cc(Cl)c(S(=O)(=O)N2CCSCC2)cc1OCC(=O)NC1CCCCC1,-54.9%,-95.3*,?,9.2µM*
COC(=O)c1c(C)nn(-c2ccc(OC(F)(F)F)cc2)c1-c1snnc1C,35.5µM*,-19.8,?,?
COc1nnc(-c2ccc(N3CCCCC3)c(NC(=O)c3ccccc3)c2)c2ccccc12,8.91µM*,-24.6,24.3%[46.1 µM],?
CCN1CCN(CC(=O)Nc2ccc(Cl)c(S(=O)(=O)N(C)C)c2)CC1,-10.5%,-24.5,nt,nt
COc1ccc(NC(=O)Cn2nc(-c3ccccc3)c3cnc4ccc(C)cc4c32)cc1,27.8%,47.3,-19.8%[46.1 µM],nt
SMILES,FMDV inh,HCMV inh,LASV entry inh,MARV entry inh
c1ccc(Nc2ccc3ccccc3c2)cc1,33.5%,?,nt,nt
CC(=O)c1cc(C(=O)NC2CCCc3c2cnn3-c2cc(C)cc(C)c2)[nH]n1 (stereo not given),24.7%,66.7,-27.3%,-16.5%
NC(=O)C1CCN(Cc2nc3cc(Cl)ccc3c(=O)[nH]2)CC1,-22.2%,-12.7,25.3%,3.6%
COc1ccc2[nH]cc(CCNc3nc(-c4ccccc4CN(C)C)nc4ccccc34)c2c1,-22.1%,nt,nt,nt
CCc1noc(C)c1C(=O)Nc1ccc(S(=O)(=O)N2CCCCC2)cc1,-13.0%,-15.4,-6.3%,-28.8%[46.1 µM]
CC(C)(C)OC(=O)NCCCCCc1cn([C@@H](CO)C(=O)NCCCCCCCCCCC(=O)N2CCN(C(=O)OC(C)(C)C)CC2)nn1,7.08µM*,-95.3*,nt,nt
O=C(Nc1ccc(OC(F)F)c(Cl)c1)Nc1ccc2c(c1)OCO2,-9.4%,15.7,-25.0%,-3.5%
CCc1ccc(/C=N/NC(=O)c2cc(C3CC3)nc3ccc(Br)cc23)s1,0.0%,-63.3*,?,?
O=C(c1cc2nc(-c3ccc(F)cc3)cc(C(F)(F)F)n2n1)N1CCCCC1c1cccnc1 (stereo not given),17.8µM*,-89.9*,?,?
Cc1nc2c3ccccc3n(CCN3CCCCC3)c2s1,nt,nt,nt,-6.4%
